Molecules are shown by their SMILES. Active and inactive are the calls of the source. Entries that show only a call come without a potency. The call rests on the fitted dose curve; in most records, active means well fitted activation curve with a large enough effect; inconclusive means small, poorly fitted or top-dose-only effect; inactive means no such curve, though single readings can be large or run the other way.

The results in this text go back to PubChem BioAssay AID1508622 (National Center for Advancing Translational Sciences (NCATS), 2021).

The assay in a line: Confirmatory qHTS for Identification of Small Molecule Activators of Huntingtin-Antisense Promoter Activity. Particulars: HEK293 HTT-AS promoter firefly luciferase reporter, 24 h; series mostly up to 57.5 µM. The essentials: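 Plated reporter HEK293 cells (24 h) received library compounds at up to 57.5 uM final or 50 uM PTC124, incubated 24 h at 37C; firefly luciferase luminescence was then recorded with Dual-Glo reagent.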
For orientation: In qHTS, concentration-response curves come from the screen itself.
As to `Cc1ccc(C)c(N2CCN(C(=O)Cn3cnc4nc5c(cc4c3=O)CCCC5)CC2)c1`, the Potency entry is “inactive”.

Regarding `COc1ccccc1CNC(=O)Cn1c(=O)oc2cc(S(=O)(=O)N3CCC(C)CC3)ccc21`, the Potency result is “inactive”.

For `Cc1ccc(-c2nc(S(=O)(=O)c3ccccc3)c(SCC(=O)NC3CCCCC3)o2)cc1`, the Potency result is “inactive”.

In the case of `CCOc1ccc(S(=O)(=O)N(C(=O)c2ccncc2)c2ccc3oc(C)c(C(=O)OC)c3c2)cc1`, the Potency entry is “inactive”.

As to `COc1ccccc1N1CCN(C(CNC(=O)C(=O)NCCc2ccccc2)c2cccnc2)CC1` (stereo not given), the Potency result was “inactive”.

As for `CCCCOc1ccc(C(=O)Nc2ccc3c(c2)CCCN3C(=O)c2cccs2)cc1`, the Potency entry is “inactive”.

`CCN1C(=O)c2ccccc2Sc2ccc(NC(=O)Nc3cccc([N+](=O)[O-])c3C)cc21`: the Potency result was “inactive”.

Take `CCc1ccc(C2CC(=O)Nc3c2c(C)nn3-c2nc(C)cc(C)n2)cc1` (stereo not given): the Potency entry is “inactive”.

In the case of `CCCS(=O)(=O)NCCc1sc2nc(-c3ccc(F)cc3)nn2c1C`, the Potency result is “inactive”.

`CCc1ccc(CN(Cc2ccco2)C(=O)COc2ccccc2Cl)cc1`: the Potency entry was “inactive”.

`Cc1ccc(CN2CCCn3nc(C(=O)NCc4ccc(OC(C)C)cc4)cc3C2=O)cc1`: the Potency entry is “inactive”.

For `COC[C@H](NC(=O)c1cnc(C)s1)C(=O)N[C@@H](COC)C(=O)N[C@@H](Cc1ccccc1)C(=O)[C@@]1(C)CO1`, the Potency entry is “inactive”.

Take `COc1cc(CN(C(=O)COc2ccc(C)cc2)c2ccccn2)cc(OC)c1OC`: the Potency result was “inactive”.

On to `COc1ccc(N(Cc2ccccc2)C(=O)c2nc(SC)ncc2Cl)cc1`, for which the Potency entry is “inactive”.

Consider `O=C(Nc1ccc(F)c(Cl)c1)c1cc(S(=O)(=O)N2CCCc3ccccc32)ccc1F`, for which the Potency entry was “inactive”.
